# Compounds with a hit are over-represented: about 6.8% of the library has one in this group of screens.
# TSG101-PTAP inh – blocks PTAP/TSG101 interaction to inhibit HIV-1 budding; Potency, µM (series often up to 115 µM), hits mostly inhibitors; Q99816; Fluorescence polarization, FITC-PTAP peptide / Tsg101 binding; 340,000 tested, under 10 active; active = well fitted inhibition curve with a large enough effect in the main read-out, with a control signal flat, not every such curve was filed as active; inconclusive = small, poorly fitted or top-dose-only effect, or effect the other way, or a change in a side signal; inactive = no such curve, though single readings can be large or run the other way
# Target sequence (Q99816 whole entry, looked up): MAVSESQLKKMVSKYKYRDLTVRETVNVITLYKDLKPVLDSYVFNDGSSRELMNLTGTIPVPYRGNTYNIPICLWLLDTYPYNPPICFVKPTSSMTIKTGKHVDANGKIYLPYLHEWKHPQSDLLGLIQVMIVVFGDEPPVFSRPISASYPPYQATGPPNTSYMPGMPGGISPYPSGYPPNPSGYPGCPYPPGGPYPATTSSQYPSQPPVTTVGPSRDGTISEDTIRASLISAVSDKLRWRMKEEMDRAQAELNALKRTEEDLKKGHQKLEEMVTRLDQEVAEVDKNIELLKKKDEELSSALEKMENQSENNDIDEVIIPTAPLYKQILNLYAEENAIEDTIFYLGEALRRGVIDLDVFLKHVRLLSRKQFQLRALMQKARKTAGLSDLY
#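 Compounds were pin-transferred onto Tsg101 binding domain (10 uM final) in HEPES pH 7.5 buffer, then FITC-PTAP peptide was added at 50 nM final. After 20 min at RT, polarization reported peptide displacement across a qHTS concentration series.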
# KB-3-1 tox – kills parental KB-3-1 adenocarcinoma cells | KB-3-1 viability, CellTiter-Glo ATP luminescence, 72 h | AID 1347075 | Potency, µM (titrated, usually from 46.1 µM), actives largely listed as cytotoxic | 1.4% of 400,000 active; note: nearly all actives have a fitted effect of over 60% in size
#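 Viability of parental KB-3-1 cells, measured by CellTiter-Glo luminescence, followed a 72 h incubation at 37 °C with pinned compounds in phenol-red-free DMEM containing 10% FBS.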
# SW480 rerep – induces DNA re-replication in SW480 colon adenocarcinoma cells; SW480 DNA re-replication, Hoechst DNA content imaging, 48 h; Potency, µM (titrated, usually from 46.1 µM), hits mostly activators; 1.8% of 340,000 active; note: nearly all actives have a fitted effect of over 55% in size
#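 DNA re-replication was detected as more nuclei of elevated Hoechst intensity after 48 hr exposure to compound (23 nL pinned per well of 250 cells).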
# KB-V1 cytotox – KB-V1 MDR subline cytotoxicity; KB-V1 MDR cells viability, CellTiter-Glo, 72 h; Potency, µM (series often up to 46.1 µM), most hits filed as cytotoxic; 3.4% of 400,000 active; AID 1347076; note: nearly all actives have a fitted effect of over 60% in size
#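 In this primary screen, KB-V1 cells overexpressing P-gp are incubated with library compounds (lowest to highest concentration) for 72 h at 37 degrees C before a luminescent ATP viability read.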
# MCF10A rereplic – DNA re-replication induction in MCF 10a cells | MCF 10A DNA re-replication, Hoechst nuclear intensity, 48 h | Potency, µM (highest dose often 46.1 µM), actives largely listed as activators | 2.9% of 350,000 active | AID 624296; note: nearly all actives have a fitted effect of over 50% in size
# PINK1 modulator – modulators of PINK1 expression | PINK1 immunofluorescence, high-content cytometry, 24 h | Potency, µM (highest dose often 76.6 µM), usual class: activators | 0.2% of 410,000 active | AID 624263; active = well fitted activation curve with a large enough effect; inconclusive = small, poorly fitted or top-dose-only effect; cell line not stated here; note: nearly all actives have a fitted effect of over 65% in size
#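 Readout is PINK1 immunofluorescence, quantified alongside mitochondrial, cell and nuclear markers by laser-scanning microplate cytometry. Cells from a stable line were exposed to compound titrations (5 concentrations) for 24 hours, with CCCP controls.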
# A number is an active result; - = inactive; ? = inconclusive; . = not tested or not shown. Unless noted, calls come from the whole dose curve; as a rule, active = well fitted curve in the direction sought with a large enough effect; inconclusive = small, poorly fitted or top-dose-only effect, or another doubt; inactive = no such curve, though single readings can be large; an effect the other way counts as inactive or inconclusive.
SMILES,TSG101-PTAP inh,KB-3-1 tox,SW480 rerep,KB-V1 cytotox,MCF10A rereplic,PINK1 modulator
C[C@]12CCC3C(CCC4=C(Cl)C(=O)CC[C@@]43C)C1CCC2O (stereo partly drawn),.,.,-,.,-,.
CCC(C)C1NC(=O)C(NC(=O)C(CC(C)C)N(C)C(=O)C2CCCN2C(=O)C(C)O)C(C)OC(=O)C(Cc2ccc(OC)cc2)N(C)C(=O)C2CCCN2C(=O)C(CC(C)C)NC(=O)[C@H](C)C(=O)[C@H](C(C)C)OC(=O)CC1O (stereo partly drawn),-,0.16µM,?,8.2µM,?,-
Clc1ccc(C[n+]2c(-c3ccccc3)cc(-c3ccccc3)cc2-c2ccccc2)cc1,-,10.3µM,-,-,?,-
Cc1ccc2[nH]c3c(c2c1)CN(C(=O)CN1C[C@H]2C[C@@H](C1)c1cccc(=O)n1C2)CC3,-,-,4.11µM,-,-,-
Cc1cccc(OCCn2cccc2/C=C2/C(=O)NC(=O)N(Cc3ccco3)C2=O)c1,-,-,-,-,?,-
O=c1c2ccccc2nc(N2CCCC2)n1-c1ccc(Cl)cc1,-,?,-,23.1µM,?,-
C[C@H]1CN([C@@H](C)CO)C(=O)c2cccc(NC(=O)c3ccc(-c4nccs4)cc3)c2O[C@@H]1CN(C)C(=O)Nc1cccc2ccccc12,-,-,-,-,-,-
CC(=NCCN1CCOCC1)c1c(O)n(Cc2ccccc2)c(=O)[nH]c1=O,-,-,-,-,-,-
CN1Cc2cccnc2N(C)Cc2cc(Cl)ccc21,-,?,-,16µM,-,-
O=C1[C@H]2[C@@H](C3CC3)N3C(=O)CN(CC4CC4)C(=O)[C@@]3(Cc3ccccc3)[C@H]2C(=O)N1c1ccccc1,-,-,-,-,-,-
CCOC(=O)[C@]12Cc3ccccc3[C@H]1N(C(C)C)C(=O)c1cc(OC)ccc12,.,3.7µM,.,4.1µM,.,-
O=S(=O)(c1ccc(F)c(F)c1F)N1CCN(c2ncnc3sccc23)CC1,-,?,?,2.31µM,?,?
O=C1CN=C(c2ccccc2)c2cc(Cl)ccc2N1CC1CC1,.,.,-,.,-,.
CCc1ccc2c(c1)Sc1ccccc1CC2N1CCN(C)CC1 (stereo not drawn),-,-,25.9µM,-,?,-
Cn1c(O)c(C(=Nc2ccccc2)SCc2ccccc2Cl)c(=O)n(C)c1=O,-,18.4µM,-,?,-,-
Nc1cc(Cl)c2nonc2c1[N+](=O)[O-],-,16µM,?,?,3.3µM,-
c1cc2c(c(NC3=NCCN3)c1)CCCC2,.,.,-,.,-,.
O=C1N=NC2=C1c1c3ccccc3c(O)n1CC2,-,-,-,-,-,-
NCC(O)c1cccc(O)c1 (stereo not drawn),.,.,-,.,-,.
CCc1ccc(N2C(=O)NC(=O)/C(=C/c3cccn3CCOc3ccc(C)cc3)C2=O)cc1,-,-,?,-,21µM,?
Cc1ccc(S(=O)(=O)Nc2ccc3ncccc3c2[N+](=O)[O-])cc1,-,18.4µM,?,20.6µM,?,-
CCC(=NCc1ccc2c(c1)OCO2)c1c(O)n(C)c(=O)n(C)c1=O,-,15µM,-,-,-,-
NC(=S)c1cn(C2OC(CO)C(O)C2O)c2ncnc(N)c12 (stereo not drawn),-,?,-,-,?,-
CN(C)C(=O)Oc1cccc(-c2cn3cc(Cl)ccc3n2)c1,-,-,-,13µM,-,-
CCN(CC)Cc1cc(Nc2ccnc3cc(Cl)ccc23)ccc1O,-,-,-,?,?,-
SMILES,TSG101-PTAP inh,KB-3-1 tox,SW480 rerep,KB-V1 cytotox,MCF10A rereplic,PINK1 modulator
COc1ccc(CN(C)S(=O)(=O)c2nnc(NC(=O)c3ccccc3Br)s2)cc1,-,-,?,-,?,-
CCC(=NCCc1c[nH]c2ccccc12)c1c(O)n(C)c(=O)n(C)c1=O,-,?,-,?,?,-
O=c1[nH]c(=O)n(Cc2ccccc2Cl)c(O)c1/C=C1/C=CC=N1,-,23.1µM,14.6µM,-,6.51µM,-
C[N+]1([O-])[C@@H]2CC(OC(=O)[C@@H](CO)c3ccccc3)C[C@@H]1[C@H]1O[C@H]12 (stereo partly drawn),.,.,-,.,-,.
CCN(CC)c1ccc(/C=C/[N+](=O)[O-])cc1,-,?,?,?,?,-
ClCCN(CCCl)c1ccc(/C=C/c2ccnc3ccccc23)cc1,.,?,.,?,.,-
Cc1ccc(NC(=O)C2C3CCCC2C3c2ccccc2)c(C)c1 (stereo not drawn),-,-,-,-,?,-

# High-throughput results (PubChem)
